The supplement of paper PMC7801607

Legend:
CHO = assay: % viability of CHO cells (MTT); higher = less toxic; settings: 48 h
Summary of the method: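 CHO cells were seeded at 10^6 cells/well in 200 µL and left overnight to attach. The medium was then replaced with fresh medium containing compound at 2 or 20 µM for 48 h. Survival was read colorimetrically with the tetrazolium (MTT) assay. Percent viability was expressed relative to untreated cells.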

HepG2-A16-CD81 = assay: % inhibition of HepG2 viability (CellTiter-Glo); higher = more toxic; settings: 5 µM
[1] = test system: Plasmodium falciparum NF54 stage IV/V gametocytes; assay: % inhibition of gametocyte viability (PrestoBlue); higher = more inhibition; settings: 48 h
Summary of the method: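 Stage IV/V NF54 gametocytes (2% gametocytaemia, 5% haematocrit, 100 µL/well) were exposed to compound at 1 or 5 µM. Incubation was 48 h at 37 °C, stationary and hypoxic, followed by 10 µL PrestoBlue for 2 h. Fluorescence at 612 nm was read on 70 µL of transferred supernatant. Percent inhibition of gametocyte viability was normalised to DMSO and kill controls from a single run.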

[2] = test system: Plasmodium falciparum NF54 asexual blood stage; assay: % inhibition of asexual blood stage proliferation (pLDH); higher = more inhibition; settings: 72 h
Summary of the method: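 Plasmodium falciparum NF54 ring-stage cultures (1% haematocrit, 2% parasitaemia) were exposed to compound at 2 or 20 µM in 96-well plates. Incubation was 72 h at 37 °C under 4% CO2, 3% O2 and 93% N2. Survival was read colorimetrically at 620 nm with the parasite lactate dehydrogenase assay. Percent inhibition of asexual proliferation was normalised to DMSO and kill controls, and the screen was run on two separate occasions.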

[3] = test system: Plasmodium falciparum NF54 stage IV/V gametocytes; assay: % inhibition of gametocyte viability (ATP bioluminescence); higher = more inhibition; settings: 24 h
Summary of the method: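 In 96-well plates, compound at 1 or 5 µM was added to 30,000 density-gradient-enriched stage IV/V NF54 gametocytes per well and incubated for 24 h at 37 °C. ATP readout used the Promega BacTiter Glo bioluminescence system. Percent inhibition of gametocyte viability comes from a single run, normalised to control wells.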

[4] = test system: Plasmodium falciparum NF54 stage IV/V gametocytes; assay: % inhibition of gametocyte viability (luciferase reporter); higher = more inhibition; settings: 48 h
Summary of the method: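 Percent inhibition was normalised to controls from a single run. Stage IV/V gametocytes of the NF54-Pfs16-GFP-Luc line, at 2% gametocytaemia and 2% haematocrit, were exposed to compound at 1 or 5 µM for 48 h at 37 °C under stationary, hypoxic conditions. Luminescence was then read from 30 µL lysate mixed with 30 µL Promega luciferin substrate on a GloMax-Multi+ reader with 10 s integration.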

[5] = test system: Plasmodium berghei ANKA liver stage in HepG2-A16-CD81; assay: % inhibition of liver stage parasite viability (luciferase); higher = more inhibition; settings: 5 µM; 48 h
Procedure: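 Single-concentration screen of the MMV Pandemic Response Box. P. falciparum NF54 asexual blood stages: pLDH assay, 72 h at 37 °C, 2 and 20 µM, n=2. Stage IV/V gametocytes (NF54): luciferase reporter (NF54-Pfs16-GFP-Luc, 48 h), ATP bioluminescence (24 h) and PrestoBlue (48 h) at 1 and 5 µM, n=1. P. berghei liver stage (luciferase in HepG2-A16-CD81, 48 h post infection) at 5 µM, n=4. All normalised to DMSO and kill controls as % inhibition.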
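Wherever % inhibition of HepG2 viability (CellTiter-Glo) is given: HepG2-A16-CD81 hepatoma cells plated as in the liver-stage assay but without sporozoites, with DMSO wells as negative and 25 µM puromycin as positive control.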

SMILES	% viability of CHO cells (CHO; 2 µM) [%]	% viability of CHO cells (CHO; 20 µM) [%]	% inhibition of HepG2 viability (HepG2-A16-CD81) [%]	% inhibition of gametocyte viability ([1]; 1 µM) [%]	% inhibition of gametocyte viability ([1]; 5 µM) [%]	% inhibition of asexual blood stage proliferation ([2]; 2 µM) [%]	% inhibition of asexual blood stage proliferation ([2]; 20 µM) [%]	% inhibition of gametocyte viability ([3]; 1 µM) [%]	% inhibition of gametocyte viability ([3]; 5 µM) [%]	% inhibition of gametocyte viability ([4]; 1 µM) [%]	% inhibition of gametocyte viability ([4]; 5 µM) [%]	% inhibition of liver stage parasite viability [5] [%]
Nc1nc(O)c(Br)c(-c2ccccc2)n1	89.3	61.8	7.28	< 0	16.6	6.53	33.7	< 0	< 0	1.49	9.71	5.43
C[C@H]1COc2c(N3CCN(C)CC3)c(F)cc3c(=O)c(C(=O)O)cn1c23	92.1	104	-1.57	< 0	18	15.5	39.9	1.98	1.75	18.2	0.53	11.6
CC[N+]1(C/C2=C/CCCCCC2)CCC(NC(=O)C2c3cc(Cl)ccc3Oc3ccc(Cl)cc32)CC1 (stereo unspecified)	100	75.9	7.74	< 0	41.9	21.8	101	< 0	44	7.3	34	6.03
O=c1cc(Nc2ccc3ccccc3c2)[nH]c(=O)[nH]1	85.2	85.2	4.08	< 0	4.14	1.56	3.03	< 0	< 0	< 0	1.22	39.9
CC[C@H](CO)Nc1nc(NCc2ccccc2)c2ncn(C(C)C)c2n1	157	60.7	10.6	< 0	< 0	-11.2	88	1.02	< 0	6.71	< 0	26.6
COc1ccc(SCC(=O)N2c3ccccc3Sc3ccccc32)cc1	91	110	7.46	< 0	< 0	0.401	35.5	< 0	< 0	< 0	< 0	31.1
CC[C@@H](CO)NCCN[C@@H](CC)CO	85	50.4	-1.81	< 0	25	42.9	37.6	0.155	0.768	< 0	< 0	32.9
Cc1cc(C)n2nc(C(=O)NS(=O)(=O)c3c(C)cccc3OC(F)(F)F)nc2n1	110	122	8.44	33.8	85.1	33.6	59.9	< 0	< 0	14.1	14.2	37
OC1O[C@H](CSc2ccc(F)cc2)[C@@H](O)[C@H]1O (stereo partly specified)	84.4	-2.31	-4.06	< 0	18.7	91.2	90.9	< 0	< 0	< 0	0.415	31.6
CCCCCCCCCN1C[C@@H](O)[C@H](O)[C@@H](O)[C@@H]1CO	94.1	58.9	4.62	< 0	3.2	38.4	25.3	< 0	< 0	2.02	2.49	-1.14
FC(F)(F)Oc1ccc(Nc2ccc3cccc(Cl)c3n2)cc1	101	86.1	0.506	16.2	< 0	31	98	4.02	< 0	< 0	< 0	18
CC(C)/N=c1\cc2n(-c3ccc(Cl)cc3)c3ccccc3nc-2cc1Nc1ccc(Cl)cc1	96.5	98.2	18.3	< 0	< 0	82.2	88.9	< 0	< 0	< 0	16	59.4
Cc1ccc(Oc2ccccc2-c2csc(NC3=NCCCN3)n2)c(C)c1	104	112	13	< 0	< 0	11.5	88.7	< 0	< 0	< 0	< 0	57.6
CCCCOC(=O)Nc1cc2nc(C3CCCCC3)[nH]c2cc1N(CC)CC	98.9	101	3.15	< 0	< 0	18.6	83.2	< 0	19.3	< 0	< 0	62
O=C1C=C(c2ccccc2)S(=O)(=O)c2ccccc21	91.6	81.8	-4.77	53.4	76	-2.86	54.4	13.8	83.4	16	85.4	30.4
C=C(C)[C@@H]1CC[C@]2(C(=O)O)CC[C@]3(C)[C@H](CC[C@@H]4[C@@]5(C)CC[C@H](O)C(C)(C)[C@@H]5CC[C@]43C)[C@@H]12	98.8	111	27.7	26.9	19.3	36.2	67.2	12.2	8.94	3.4	< 0	57
CN(C)CCCNC(=O)c1ccc(-c2cc(O)c3ncccc3c2)cc1	115	110	-5.75	70.8	81.4	68.6	82.4	71	81.1	5.12	23.3	24.5
CCC(CC)[C@H](NC(C)=O)[C@@H]1[C@H](O)[C@@H](C(=O)O)C[C@H]1NC(=N)N	88.2	59.8	-1.38	< 0	< 0	31	22.4	< 0	< 0	0.62	2.25	24.4
